Hits are enriched below; roughly 2.3% of the tested compounds scored in any of these assays.
Beta2AR agonist: activates human beta-2 adrenergic receptor causing internalization. AID 504454. Am2.2-beta2AR cells, FAP receptor internalization, flow cytometry. response, % (test concentration not listed). actives 0.43% (n = 340,000);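 active = response above a set limit, near 3 SD of response in nonfluorescent compounds, cut at about 42% in these data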
Exocytosis inh: blocks lytic granule exocytosis | AID 651702 | actives 0.66% (n = 360,000) | inhibition, % at 10 µM | TALL-104 LAMP-1 surface exposure, flow cytometry; cells stimulated with thapsigargin and PMA;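 active = inhibition above about 55%, limit read from the data; inconclusive = no clear call, values can overlap the other calls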
NTR1 ag: NTR1 (human) agonism | P30989 | NTR1-U2OS beta-arrestin-GFP spot imaging, agonist mode | activation, % at 20 µM | actives 0.17% (n = 330,000);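 active = activation at or above 40% of the spot to cytoplasm intensity ratio, with at least 20 cells analyzed; inconclusive = wells under 20 cells, flagged as cytotoxic or low count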;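 also: 0% = DMSO without peptide and 100% = 100 nM NTR1 peptide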
m5-HT2A agonist: agonists of mouse serotonin 5-HT2A receptor (HTR2A); AID 624169; actives 0.66% (n = 360,000); CHO-K1 mHTR2A beta-arrestin complementation, luminescence; percent of 30 µM serotonin response; activation, % at 7.6 µM;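 active = activation above a run cutoff, the mean activation of all tested compounds plus 3 SD, cut at about 14% in these data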;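 also: 0% = plate median of compound wells and 100% = 30 µM serotonin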
ABHD5-PLIN5 inh: inhibitors of human ABHD5-perilipin-5 interaction | AID 602281 | Split G. princeps luciferase complementation, luminescence, 4 h | Q00G26+Q8WTS1 | actives 0.78% (n = 360,000) | inhibition, % at 4 µM;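 active = inhibition above the mean inhibition across every tested compound plus 3 SD, cut at about 22% in these data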;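 also: 0% = DMSO only wells and the 100% control is not disclosed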
Beta2AR ag CP1: activates human beta-2 adrenergic receptor; shares compounds with Beta2AR agonist; Am2.2-beta2AR cells, FAP surface receptor, flow cytometry; stronger effect = lower value; percent response (surface receptor), % at 10 µM; actives 25% (n = 1,100); AID 540358;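 active = surface receptor percent response at or below 58%, roughly 3 SD from nonfluorescent compounds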
B2AR FAP counter: flagged in Am2.2 fluorescence counterscreen for beta-2AR agonists. shares compounds with Beta2AR agonist. Am2.2 cells, FAP fluorogen flow cytometry; stronger effect = lower value. calls only at 10 µM. 1,100 tested, under 10 active. AID 588765;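 active = percent response below a set limit in fluorescence channel 1 and below 50% in channel 8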
An asterisk follows results filed as active; i = inactive; ? = inconclusive; . = not tested or not shown; ! = a repeat was not active.

SMILES | Beta2AR agonist | Exocytosis inh | NTR1 ag | m5-HT2A agonist | ABHD5-PLIN5 inh | Beta2AR ag CP1 | B2AR FAP counter
CCc1ccc(C(=O)N2CCN(c3ccc(NC(=O)c4ccco4)cc3)CC2)cc1 | -12 | -5 | -1 | 3 | 4 | 122 | i
CN(C)c1ccc(C=Cc2nccc3ccccc23)cc1 | . | -9 | . | 6 | 9 | . | .
Cn1c(SCc2ccc(Cl)cc2)nnc1C1CC1 | -9 | 1 | 0 | -2 | -8 | . | .
CCc1ccccc1NC(=O)CNC(=O)CCC(=O)c1cc(C)sc1C | . | 16 | . | -5 | -2 | . | .
COc1ccc(N=C2C(=Nc3ccc(OC)cc3)N(c3ccc(OC)cc3)C(=S)N2C)cc1 | 6 | -6 | 1 | 0 | -9 | . | .
COc1ccccc1Nc1nn2c(=O)c3ccc(C(=O)NCc4cccnc4)cc3nc2s1 | 55* | -2 | -1 | -6 | 5 | 97 | i
COc1ccccc1N1CCN(C(=O)CN(C)S(=O)(=O)c2cc(C)ccc2OC)CC1 | 1 | 1 | 2 | -3 | 3 | 139 | i
c1nc(NCCN2CCOCC2)c2sc3nc(N4CCOCC4)c4c(c3c2n1)CCC4 | 46* | -6 | . | -2 | 3 | 57* | i
Cc1nc2cc(N3CCOCC3)c(NC(=O)C3CC3)cc2c(=O)n1Cc1ccccc1 | 49* | 0 | -2 | -1 | -5 | 65 | i
CC12OC1C1(O)CCCC1=CC2=O (stereo not drawn) | . | . | 0 | . | . | . | .
CC(O)(c1cccnc1)c1nc(-c2cccc(C#N)c2)cs1 (stereo not drawn) | . | 5 | . | 5 | 13 | . | .
Cc1ccc(C(=O)N2CCN(c3ccc(NC(=O)c4ccc(Br)o4)cc3)CC2)cc1 | 12 | 1 | 3 | 1 | 11 | 120 | i
CCOc1ccc(CNC(=O)C2CCN(c3nnc(C)c4c(C)n(-c5ccc(C)cc5)nc34)CC2)cc1 | 55* | 43 | 11 | -9 | 10 | 95 | i
N#CC1=C(N)OC2=C(CCc3ccccc32)C1c1ccccc1 (stereo not drawn) | 43* | 0 | 13 | 0 | -5 | 28* | i
N=C1/C(=C/c2cccn2Cc2ccc(Cl)cc2)C(=O)N=C2SC=CN12 | -5 | -3 | 10 | -1 | -4 | . | .
CCOC(=O)C1(C)C=C(Nc2ccc(O)cc2)C(=O)N1c1ccc(O)cc1 (stereo not drawn) | 52* | 0 | 0 | -2 | -5 | 28* | i
Cc1cccc(S(=O)Cc2ccc(C(=O)N3CCN(C(=O)c4ccco4)CC3)o2)c1 (stereo not drawn) | -10 | -2 | -1 | 4 | 1 | . | .
C=CCn1c(CCNC(=O)c2cccs2)nnc1SCC(=O)c1ccc(Cl)cc1 | 90* | 2 | 0 | 5 | 5 | 31* | i
Cc1ccc(S(=O)(=O)NC(CC(=O)NC2CCCC2)c2ccco2)cc1 (stereo not drawn) | -4 | -2 | 2 | -4 | -6 | . | .
C#Cc1ccc(CN2CCC(Oc3cc(C(=O)NC4CC4)ccc3OC)CC2)cc1 | -6 | -3 | 0 | -1 | -1 | . | .
Cc1ccc(OCc2nnc(SCc3nc4ccccc4[nH]3)n2Cc2ccco2)cc1 | 104* | 34 | 0 | -4 | 1 | 20* | i
O=C1/C(=C/c2ccccn2)COc2ccccc21 | 24 | 3 | 8 | 6 | 8 | . | .
COc1ccc(NC(=O)C2Cc3c(-c4cccc(C(C)=O)c4)ccnc3O2)cc1 (stereo not drawn) | . | 1 | . | 2 | -2 | . | .
C#CCOCCOCCOCCNc1nc(N2CCN(C(=O)[C@H](CCC(=O)O)n3cc([C@@H](N)CO)nn3)CC2)nc(N2CCN(C(=O)[C@H](CCC(=O)O)n3cc([C@@H](N)CCSC)nn3)CC2)n1 | -1 | -8 | -1 | -2 | 0 | . | .
COc1cc(C(C)=O)ccc1OCC(O)CNCC(O)c1ccccc1 (stereo not drawn) | -9 | 5 | -1 | 1 | -3 | 109 | i
SMILES | Beta2AR agonist | Exocytosis inh | NTR1 ag | m5-HT2A agonist | ABHD5-PLIN5 inh | Beta2AR ag CP1 | B2AR FAP counter
Fc1ccc([C@@H]2CCNC[C@H]2COc2ccc3c(c2)OCO3)cc1 | 45*! | 3 | 4 | 3 | 4 | 94 | i
CCOc1ccccc1NC(=O)CSc1nc(=O)n(CCCN2CCOCC2)c2c1CCCC2 | 3 | -7 | 0 | -12 | -6 | . | .
CCN(CC)c1ccc(NC(=O)c2cc(OC)cc(OC)c2)c(C)c1 | 55* | -2 | 2 | -2 | -1 | 78 | i
CCN(C(=O)CN1C(=O)NC2(CCc3ccccc32)C1=O)C1CCCCC1 (stereo not drawn) | -10 | -1 | 0 | 1 | -11 | . | .
c1coc(-c2cnc3ccccc3n2)c1 | . | -4 | . | -2 | -1 | . | .
Cc1ccc(S(=O)Cc2ccc(C(=O)N3CCN(C(=O)c4ccco4)CC3)o2)cc1 (stereo not drawn) | 1 | 1 | -2 | -3 | 0 | . | .
O=S(=O)(Nc1ccc(F)cc1)N1CCOCC1 | 2 | -14 | 0 | 3 | 4 | . | .
CCc1cccc2c1NC1(CCCC1)CC2C (stereo not drawn) | 3 | -7 | 2 | 3 | 2 | 106 | i
COc1ccc(OC)c(S(=O)(=O)N(C)CC(=O)N2CCN(c3cccc(Cl)c3)CC2)c1 | -5 | 0 | 0 | 1 | 2 | 131 | i
COc1ccc(CNCCC(c2ccccc2)c2ccc3c(c2)OCO3)cc1 (stereo not drawn) | 21 | 6 | 2 | -3 | 18 | 82 | i
CCOC(=O)c1ccc(NC(=S)Nc2ccc(Br)cc2N)cc1 | 0 | 2 | -1 | 8 | -1 | . | .
CC(C)(C)OC(=O)N1CCC[C@@H]1C(=O)NCc1ccccc1Cl | . | 0 | . | -3 | -2 | . | .
CCOC(=O)c1ccc(NC(=O)COC)cc1 | 10 | 0 | -2 | 4 | -3 | . | .
O=C(c1ccco1)N1CCN(Cc2csc(-c3ccccc3Cl)n2)CC1 | -3 | -4 | 0 | -4 | 0 | . | .
CN(C)c1ccc(-c2nnn(CC(=O)Nc3ccccc3N3CCOCC3)n2)cc1 | -14 | 0 | 1 | 14 | 0 | 105 | i
CC(=O)c1cccc(NC(=O)CCc2nnc3ccc(NCc4ccco4)nn23)c1 | 3 | 1 | 1 | 4 | 11 | . | .
COc1ccc(CNC(=O)CCCCCNc2nc(=S)[nH]c3ccccc23)cc1 | 129* | -1 | 0 | -2 | -1 | 26* | i
CCCCn1c(=N)n(CC(O)COc2cccc(C)c2)c2ccccc21 (stereo not drawn) | 46* | 6 | 5 | -12 | 2 | 86 | i
COc1ccc(C(=O)N2CCCC(CNC(=O)c3ccccc3Cl)C2)o1 (stereo not drawn) | 0 | 0 | 0 | -6 | 1 | . | .
